FAK inh: blocks human focal adhesion kinase activity. AID 727. inhibition, %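 (tested at 7 µM)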. Q05397. biochemical FAK kinase activity assay. 0.84% of 97,000 active; in the data active = inhibition above about 19%;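 also: 0% = DMSO and 100% = reference compound high control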
Target sequence (Q05397 whole entry, looked up): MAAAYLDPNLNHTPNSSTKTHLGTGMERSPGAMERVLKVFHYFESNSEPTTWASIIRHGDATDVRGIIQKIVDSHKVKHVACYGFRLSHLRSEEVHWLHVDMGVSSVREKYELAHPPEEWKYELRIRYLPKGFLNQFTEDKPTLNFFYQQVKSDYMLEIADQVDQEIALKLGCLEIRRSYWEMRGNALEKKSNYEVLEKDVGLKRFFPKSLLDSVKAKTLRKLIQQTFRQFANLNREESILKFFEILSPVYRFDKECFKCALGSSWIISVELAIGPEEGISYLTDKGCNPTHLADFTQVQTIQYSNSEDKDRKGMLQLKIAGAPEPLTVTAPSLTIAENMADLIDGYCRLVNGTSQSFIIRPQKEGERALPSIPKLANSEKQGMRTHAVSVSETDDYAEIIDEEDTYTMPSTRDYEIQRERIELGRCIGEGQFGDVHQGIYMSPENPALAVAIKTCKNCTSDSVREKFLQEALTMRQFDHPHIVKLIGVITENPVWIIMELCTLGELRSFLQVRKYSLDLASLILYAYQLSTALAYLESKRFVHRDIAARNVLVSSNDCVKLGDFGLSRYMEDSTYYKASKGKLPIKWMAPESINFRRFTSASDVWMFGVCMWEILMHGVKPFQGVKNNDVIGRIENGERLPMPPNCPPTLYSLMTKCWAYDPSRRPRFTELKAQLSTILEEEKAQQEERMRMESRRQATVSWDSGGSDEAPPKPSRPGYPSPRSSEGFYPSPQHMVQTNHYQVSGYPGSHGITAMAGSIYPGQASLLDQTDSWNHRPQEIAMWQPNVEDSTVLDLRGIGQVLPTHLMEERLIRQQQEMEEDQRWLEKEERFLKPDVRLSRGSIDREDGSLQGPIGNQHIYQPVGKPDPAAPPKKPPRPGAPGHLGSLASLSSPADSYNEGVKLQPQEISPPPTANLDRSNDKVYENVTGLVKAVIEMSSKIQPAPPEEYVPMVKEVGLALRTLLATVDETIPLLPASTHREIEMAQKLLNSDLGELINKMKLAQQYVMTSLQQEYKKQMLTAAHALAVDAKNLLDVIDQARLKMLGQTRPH
PLK1 inh: inhibitors of human PLK1 kinase. recombinant PLK1 kinase, TR-FRET peptide phosphorylation. 0.53% of 97,000 active. P53350. inhibition, % at 10 µM;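 active = inhibition of 50% or more in the single-concentration screen; inactive = inhibition below 50%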;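 also: 0% = DMSO max control and 100% = H-89 dihydrochloride min control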
PTPN22 act: LYP (human) phosphatase activation. Q9Y2R2. recombinant LYP, DiFMUP fluorescence; 0 = plate median, 100 = signal doubled. activation, % at 2 µM. 0.11% of 96,000 active;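 active = activation at 2 µM above a set limit, the mean plus 5 SD, cut at about 37% in these data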
Plk1 PBD FP: Plk1 (human) PBD binding inhibition. P53350. Plk1 PBD phosphopeptide binding, fluorescence polarization. inhibition, %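 (tested at about 20 µM)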. 0.13% of 97,000 active; in the data active = inhibition above about 34%, passing the limit was not always enough
PTPN22 inh 2: blocks human PTPN22 phosphatase activity. recombinant LYP catalytic domain, DiFMUP fluorescence. inhibition, % at 2 µM. 0.21% of 96,000 active. AID 640;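 active = inhibition at 2 µM at or above a set limit, the screen mean plus 3 SD, cut at about 24% in these data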;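 also: 0% = DMSO with enzyme and 100% = enzyme fully blocked by orthovanadate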
EphB4 ephrin blk: blocks human EphB4 binding to ephrin-B2. inhibition, % at 7 µM. EphB4 LBD / TNYL-RAW-Alexa532 peptide, fluorescence polarization. P54760. 0.15% of 97,000 active;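 active = inhibition above the screen-wide mean inhibition plus 3 SD, cut at about 15% in these data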;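 also: 0% = DMSO wells and 100% = excess unlabeled TNYL-RAW peptide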
The depositor's hits bear a star; . = no result shown. Compounds with a hit are over-represented: about 1.7% of the library has one in this group of screens.

SMILES	FAK inh	PLK1 inh	PTPN22 act	Plk1 PBD FP	PTPN22 inh 2	EphB4 ephrin blk
CCOC(=O)N1CCC(NC(=O)c2cc(C(=O)NCC(OC)OC)ccc2CO)CC1	1	10	2	4	-3	7
COc1ccc(NC(=O)[C@@H]2[C@@H]3C(=O)N(C4CCCCC4)C(=O)[C@@H]3C3c4ccccc4C=CN32)cc1 (some centres undefined)	10	-1	-14	-31	13	-3
O=C(Nc1cccnc1)c1ccccc1O	-1	3	1	1	2	-2
Cc1cc(=O)oc(C)c1C(=O)OCC(=O)c1ccc(Cl)cc1	2	-7	-2	7	4	16*
N#Cc1cc(C#N)c(N2CCN(c3ccccn3)CC2)nc1N	-2	-5	-1	-55	5	0
COc1ccc(-c2nnn(CCc3nn[nH]n3)n2)cc1	-1	-11	-8	-4	8	0
Cc1ccc2nc(NC(=S)NC(=O)c3cccs3)sc2c1	-1	-5	-28	-14	30*	7
COC(=O)C(NNc1ccccc1C)(NC(=O)c1ccc(F)cc1)C(F)(F)F (centres undefined)	1	-4	3	-4	0	2
CC(C)CNc1c(N)c(=O)oc2ccccc12	3	-6	-6	-27	2	-6
CCCCN(C(=O)CSc1nnc(Nc2ccc(C)c(C)c2)s1)c1c(N)n(Cc2ccccc2)c(=O)[nH]c1=O	1	-12	-25	-4	26*	0
NC(=O)c1sc2cc(C(F)(F)F)cnc2c1-c1cccs1	1	57*	-2	7	3	-7
Cc1cc(-c2csc(N)n2)c(C)n1CCC(C)C	2	-1	-29	5	28*	6
Cc1ccc(NC(=O)CSc2nnc(-c3ccncc3)n2N)cc1C	1	-3	5	12	-8	-7
COc1ccc(S(=O)(=O)Nc2ccc(S(=O)(=O)N3CCCCC3)cc2)cc1	5	-5	-25	-19	25*	0
Clc1ccc(C2=C3CCCCn4c(-c5ccccc5)c[n+](c43)C2)cc1	-2	-21	-24	-14	26*	5
Nc1nnnn1/N=C/c1ccccc1C(F)(F)F	4	-3	-70	-2	69*	4
O=C(COc1ccc2ccccc2c1)Nc1ccc(Cc2ccncc2)cc1	11	63*	3	7	0	-11
COc1ccccc1/C=C\C=N\n1c(C2CCCCC2)n[nH]c1=S	2	-11	-22	16	25*	4
NC(=O)C1CCN(C(c2ccccc2Cl)c2nnnn2CC2CCCO2)CC1 (centres undefined)	-1	-7	-29	-3	29*	-5
CN1CCN(CC(O)COc2ccc(OCC(O)CN3CCN(C)CC3)cc2)CC1 (centres undefined)	9	-18	-2	-14	6	6
c1ccc(-c2oc3ncnc(NCCCN4CCOCC4)c3c2-c2ccccc2)cc1	17	-3	6	-36	-5	-4
O=c1[nH]c2ccc(Br)cc2c(-c2ccccc2)c1N1CCOCC1	-8	-5	-2	3	0	5
CCC(C)(C)NC(=O)C(c1ccco1)N(C(=O)c1csnn1)c1cccc(F)c1 (centres undefined)	11	-11	4	16	-6	17*
CCn1nc(C(=O)OCC(=O)c2cc(C)n(Cc3cccs3)c2C)c2ccccc2c1=O	8	-15	-19	23	24*	7
Nc1nnc(SCC(=O)Nc2ccc(S(=O)(=O)N3CCOCC3)cc2)s1	-1	-6	-27	6	26*	7
CCOc1ccc(-c2nnc3sc(COc4ccc(C)cc4)nn23)cc1	-2	2	-15	-23	13	1
O=C(COc1cccc(NC(=O)c2cccc([N+](=O)[O-])c2)c1)c1ccc(Br)cc1	2	-16	1	1	2	3
CCOC(=O)N1CCN(C(=S)Nc2cc(OC)c(OC)cc2C(=O)OC)CC1	0	-2	-3	-17	8	2
CCSCCOC(=O)C1=C(C)NC(=O)NC1c1ccccc1 (centres undefined)	5	61*	4	14	-8	6
COc1ccc(-c2cc(C#N)nc(N3CCNCC3)n2)cc1	13	55*	14	2	-14	0

Assay outcomes (PubChem)
